# Data taken from the supplement of paper PMC6555819.
# Legend:
# Assay in all cases: PBM binding z-score (relative to random genomic background probes); higher = stronger binding; sequences stand for … in GC…GCGATTGACAGCGTAGAATGAAGG
# [1] = system: PPARg:RXRa DBDmut IVT, anti-RXR (DBD mutation: RXRa K156A/R161A, NR concentration 270 nM, RXRa partner concentration 90 nM)
# How it was run: (§1)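 Ligand-free nuclear receptor dimers were applied to custom Agilent 4×180K protein-binding microarrays whose double-stranded probes carried direct-repeat seeds, single-nucleotide variants, half-site ablations and random human genomic background sequences in 34-nt variable regions. Incubation lasted 1 h. Binding z-scores were computed against the random background probes from regression-normalized fluorescence.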
# [2] = system: PPARg:RXRa IVT, anti-PPARg (NR concentration 270 nM, RXRa partner concentration 90 nM)
# How it was run: as §1
# [3] = system: PPARg DBDmut:RXRa IVT, anti-PPARg (DBD mutation: PPARg1 K132A/R137A, NR concentration 270 nM, RXRa partner concentration 90 nM)
# How it was run: as §1
# [4] = system: PPARg DBDmut IVT, anti-PPARg (DBD mutation: PPARg1 K132A/R137A, NR concentration 270 nM)
# How it was run: as §1
# [5] = system: PPARg homodimer (NR concentration 180 nM)
# How it was run: as §1
# [6] = system: PXR:RXRa (NR concentration 270 nM, RXRa partner concentration 90 nM)
# How it was run: as §1
# [7] = system: PXR homodimer (NR concentration 270 nM)
# How it was run: as §1
# [8] = system: RARa:RXR (NR concentration 270 nM, RXRa partner concentration 90 nM)
# How it was run: as §1
# [9] = system: RARa homodimer (NR concentration 270 nM)
# How it was run: as §1
# [10] = system: RARb:RXRa (NR concentration 270 nM, RXRa partner concentration 90 nM)
# How it was run: as §1
# [11] = system: RARb homodimer (NR concentration 270 nM)
# How it was run: as §1
# [12] = system: RARg:RXRa (NR concentration 270 nM, RXRa partner concentration 90 nM)
# How it was run: as §1
# [13] = system: RARg homodimer (NR concentration 270 nM)
# How it was run: as §1
# [14] = system: RXRa DBDmut IVT, anti-RXR (DBD mutation: RXRa K156A/R161A, NR concentration 90 nM)
# How it was run: as §1
# [15] = system: RXRa homodimer (NR concentration 180 nM)
# How it was run: as §1
# [16] = system: THRa:RXRa (NR concentration 90 nM, RXRa partner concentration 90 nM)
# How it was run: as §1
# [17] = system: THRa homodimer (NR concentration 90 nM)
# How it was run: as §1
# [18] = system: VDR:RXRa (NR concentration 270 nM, RXRa partner concentration 90 nM)
# How it was run: as §1
# [19] = system: VDR homodimer (NR concentration 270 nM)
# How it was run: as §1
Sequence,PBM binding z-score [1],PBM binding z-score [2],PBM binding z-score [3],PBM binding z-score [4],PBM binding z-score [5],PBM binding z-score [6],PBM binding z-score [7],PBM binding z-score [8],PBM binding z-score [9],PBM binding z-score [10],PBM binding z-score [11],PBM binding z-score [12],PBM binding z-score [13],PBM binding z-score [14],PBM binding z-score [15],PBM binding z-score [16],PBM binding z-score [17],PBM binding z-score [18],PBM binding z-score [19]
ATCTCTCGGTAAAGTTCAGTGAAAGATCGATAGA,0.0239,0.915,0.801,1.45,1.63,2.11,1.75,1.59,1.08,2.84,2.62,2.19,2.56,1.17,1.06,0.717,0.426,1.1,2.27
AGTCGAAGTTCACTAGGTAACGTAAGATTCAGCT,1.76,3.45,0.653,0.81,0.849,1.88,1.18,0.939,0.371,2.91,1.74,2.29,2.93,3.45,1.6,1.05,-0.0118,2.44,2.7
AGTCAAAGCTCACTAGGTAACGTAAGATTCAGCT,1.92,2.79,0.267,-0.313,-0.462,-0.363,-0.294,-0.364,-0.0387,-0.0625,-0.396,-0.184,-0.065,-0.217,0.00455,0.131,-0.137,-0.551,-0.474
TCTCGGAGGACACGAAAGGTCAGAGTTCGACATC,1.62,1.81,-0.309,-0.696,3.27,4.98,3,5.55,1.69,4.16,5.05,5.04,5.71,1.45,5.12,3.77,1.57,4.18,3.65
ATCGAAAGGTCGAATGTGAGTATACCCACCCGAA,0.065,1.47,1.15,0.649,1.56,2.5,0.558,2.9,0.346,3.72,2.63,3.91,3.72,1.77,4.23,2.01,-0.0283,2.84,1
CCTACTGGGCCAATGGTCATTGATTCCAATGCTC,3.79,4.11,0.147,-0.523,-0.104,-0.581,-0.689,-0.388,-0.588,0.311,0.0691,-0.0352,0.182,-0.608,-0.164,-0.527,-0.561,-0.314,-0.711
TATACAGGGTCAAAGGCCAGAGTTCGAATGTCGA,2.55,4.54,1.63,2,3.99,5.44,2.54,6.63,1.14,4.53,3.91,5.81,5.41,3.27,7.53,3.61,1.03,5.34,4.77
ACAGACAGGTCATGAAGGTAACTCAGGCTATCAT,1.59,2.7,1.81,1.12,1.73,2.95,0.934,3.74,0.881,3.9,3.05,4.63,4.19,1.69,4.56,3.12,0.575,4.55,1.23
CAGCCTACGTCAGGGCCAGTATAGGAGGAACGTT,-0.745,-0.587,-0.356,-0.405,-0.116,-0.512,-0.548,0.00174,-0.296,-0.405,-0.0418,-0.371,-0.021,-0.885,-0.169,-0.415,-0.292,-0.587,-0.285
TCTAGTTGGTCACGAAGGTCACACACGACGGGTA,2.83,4.36,1.5,1.16,3.64,3.95,1.05,4.14,2,4.01,4.07,4.7,5.06,1.09,4.24,3.02,1.5,4.98,2.09
ACTAGCAGGCCAAGTTTGGGTCCCTCAAACAAAG,0.359,-0.00665,-1.13,-1.25,-0.378,-0.465,-0.57,-0.00931,-0.776,0.3,-0.155,-0.211,-0.235,-0.528,-0.565,0.0407,-0.344,-0.796,-0.397
TCTAGTTGGTCAACGGTCACACACTCGAAATGCG,2.4,2.99,0.499,0.932,1.48,0.697,0.127,0.78,1.23,2.31,2.49,1.51,2.16,1.24,1.23,0.548,0.185,0.848,0.188
CGTCCAAGGTCAATGGTAGGTCAGTGAAAGCATT,3.32,3.95,-0.0725,-0.844,5.44,4.84,1.79,5.88,1.16,5.37,5.21,7.79,6.78,3.44,5.41,4.33,2.72,4.89,2.73
GATACAGGGTCAGCAAGAGGCCAGAGTATGGAAA,0.915,2.6,-0.173,-0.37,1.98,3.23,0.0143,4.07,0.301,4.18,3.45,6.61,4.76,1.16,4.52,3.21,0.361,3.43,0.548
ATCGAAAGGTCGAGGTGAGTGTAGAGAAAGGGAA,0.382,2.47,0.918,-0.292,2.56,3.28,0.73,3.41,1.1,3.97,2.96,4.37,4.06,0.896,4.28,3.21,0.885,3.21,0.854
